# Measured values published in PubChem BioAssay (NCI).
# Where “and” joins values, the source holds several entries; their conditions need not be identical. Equal entries are not always repeated. About 83,000 compounds went through this panel and 20% of them were active in at least one assay; those are over-represented in the sample as a whole.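 Growth was measured after 48 h exposure to one concentration of compound in 96-well plates. Values under 10 count as active.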 Calls of active or inactive are those of the source.
# Tests used:
# Assay in all cases: NCI-60 one-dose screen, 48 h (100 = growth as untreated, 0 = no growth, -100 = all killed)
# Settings in all cases: 10 µM unless noted
# [1] = tested on: NCI-H23 lung
# [2] = tested on: NCI-H226 lung
# [3] = tested on: NCI-H322M lung
# [4] = tested on: HOP-62 NSCLC
# [5] = tested on: NCI-H460 lung
# [6] = tested on: A549/ATCC NSCLC
# [7] = tested on: 786-0 renal
# [8] = tested on: COLO 205 colon
# [9] = tested on: DU-145 prostate
# [10] = tested on: K-562 leukemia
# [11] = tested on: MALME-3M melanoma
# [12] = tested on: MDA-MB-231 breast
# [13] = tested on: RXF 393 renal
# [14] = tested on: SF-268 CNS
# [15] = tested on: SF-295 CNS
# [16] = tested on: SF-539 CNS
# [17] = tested on: UACC-257 melanoma
# [18] = tested on: M14 melanoma
# [19] = tested on: HOP-92 NSCLC
# [20] = tested on: NCI-H522 lung
Structure (SMILES),growth [1],growth [2],growth [3],growth [4],growth [5],growth [6],growth [7],growth [8],growth [9],growth [10],growth [11],growth [12],growth [13],growth [14],growth [15],growth [16],growth [17],growth [18],growth [19],growth [20]
CC(=O)c1ccc2c(c1)N(CCCN1CCN(CCO)CC1)c1ccccc1S2,98.1% (inactive) and 55.9% (inactive),84.5% (inactive) and 68.2% (inactive),98.8% (inactive) and 46.9% (inactive),90.7% (inactive) and 43.1% (inactive),101% (inactive) and -11.3% (active),45.5% (inactive),85.9% (inactive) and -18.4% (active),134% (inactive) and -82.8% (active),104% (inactive) and 53.3% (inactive),95.3% (inactive) and -16.7% (active),86.5% (inactive) and -80% (active),91% (inactive) and -12.3% (active),32.6% (inactive) and -8.21% (active),98.3% (inactive) and 37.5% (inactive),100% (inactive) and -53% (active),89% (inactive) and 14.7% (inactive),30.4% (inactive) and -66.5% (active),94.8% (inactive) and -87.4% (active),,
CCC(O)c1ccccc1 (stereo not given),112% (inactive) and 113% (inactive),96.1% (inactive) and 109% (inactive),114% (inactive) and 105% (inactive),,106% (inactive) and 104% (inactive),104% (inactive) and 99.4% (inactive),94.6% (inactive) and 106% (inactive),128% (inactive) and 111% (inactive),120% (inactive) and 118% (inactive),96.8% (inactive) and 104% (inactive),114% (inactive) and 111% (inactive),95.9% (inactive) and 112% (inactive),8.94% (active) and 98.9% (inactive),113% (inactive),95% (inactive) and 115% (inactive),89.2% (inactive) and 105% (inactive),135% (inactive) and 85.4% (inactive),100% (inactive),117% (inactive) and 91.6% (inactive),101% (inactive) and 86.4% (inactive)
C=C1C(=O)O[C@H]2[C@H]1CC/C(COC(=O)NC1CCC(O)CC1)=C\CC[C@@]1(C)O[C@@H]21 (stereo not given in full),58.3% (inactive) and 50.6% (inactive),85.5% (inactive) and 95% (inactive),105% (inactive) and 98.6% (inactive),97% (inactive) and 97.4% (inactive),100% (inactive) and 96.7% (inactive),91.7% (inactive) and 87.8% (inactive),103% (inactive) and 99.6% (inactive),44.9% (inactive) and 41.7% (inactive),38.7% (inactive) and 28.8% (inactive),,72.6% (inactive) and 64.5% (inactive),60.8% (inactive) and 62.4% (inactive),54% (inactive) and 53.2% (inactive),93.2% (inactive) and 91.5% (inactive),96.6% (inactive) and 95.7% (inactive),71.9% (inactive) and 63.2% (inactive),65.6% (inactive) and 69.1% (inactive),85.4% (inactive) and 71.4% (inactive),,-2.94% (active) and -11.8% (active)
CCN(CC)CCCC(C)Nc1ccnc2cc(Oc3ccccc3)ccc12 (stereo not given),90.1% (inactive) and 78.7% (inactive),99.7% (inactive) and 112% (inactive),84.7% (inactive) and 105% (inactive),68.9% (inactive) and 83.2% (inactive),69.7% (inactive) and 96.5% (inactive),58.7% (inactive) and 86.6% (inactive),64.3% (inactive) and 84.6% (inactive),47.6% (inactive) and 60.2% (inactive),91.4% (inactive) and 87.4% (inactive),1.73% (active) and 41.2% (inactive),78% (inactive) and 89.4% (inactive),40.1% (inactive) and 34.1% (inactive),17.8% (inactive) and 70.7% (inactive),54.5% (inactive) and 67.1% (inactive),81.5% (inactive) and 74.9% (inactive),1.83% (active) and 4.93% (active),-67.2% (active) and -56.4% (active),-43.4% (active) and -81.6% (active),,55.9% (inactive)
O=C1c2ccccc2C(=O)c2c(NCCNCCO)ccc(NCCNCCO)c21,-70.8% (active) and 25.8% (inactive) and 29.5% (inactive),-56.8% (active) and -20.6% (active) and -27.1% (active),7.84% (active) and 19.3% (inactive) and -5.07% (active),,1.72% (active) and 5.39% (active) and 5.06% (active),14.3% (inactive) and 1.64% (active),0.75% (active) and 23.8% (inactive) and 25.2% (inactive),-51.3% (active) and 20.9% (inactive) and 30.2% (inactive),-41.7% (active) and 24.3% (inactive) and 14% (inactive),135% (inactive) and 24.8% (inactive) and 7.96% (active),-15.3% (active) and 45.8% (inactive) and 46.7% (inactive),-6.87% (active) and 11.3% (inactive) and 12.1% (inactive),0.645% (active),-16.6% (active) and 4.52% (active) and -6.95% (active),-21.5% (active) and 7.17% (active),-17% (active) and 29.6% (inactive) and 19.9% (inactive),72.2% (inactive) and 89.1% (inactive) and 82.5% (inactive),10.7% (inactive) and 47.4% (inactive) and 33.9% (inactive),-7.34% (active) and -5.98% (active),-86.2% (active) and -57.7% (active) and -56.1% (active)
Nc1ccc(N=Nc2ccc(S(=O)(=O)O)cc2)cc1S(=O)(=O)O,95.6% (inactive) and 99.8% (inactive),110% (inactive) and 99.8% (inactive),104% (inactive) and 110% (inactive),,103% (inactive) and 96.2% (inactive),95.1% (inactive) and 103% (inactive),104% (inactive) and 106% (inactive),125% (inactive) and 119% (inactive),112% (inactive) and 104% (inactive),105% (inactive),117% (inactive) and 112% (inactive),88.2% (inactive) and 104% (inactive),99.9% (inactive) and 61.2% (inactive),95.2% (inactive) and 103% (inactive),121% (inactive) and 87.8% (inactive),102% (inactive) and 100% (inactive),150% (inactive),93.8% (inactive) and 117% (inactive),90.9% (inactive) and 72% (inactive),91% (inactive) and 96.3% (inactive)
Cc1cc(N=Nc2ccc(C)c(N=Nc3cc(C)c(N)cc3N)c2)c(N)cc1N,89.5% (inactive) and 78.4% (inactive),87.5% (inactive) and 95.3% (inactive),92% (inactive) and 91% (inactive),60.6% (inactive) and 80.8% (inactive),97.4% (inactive) and 93.2% (inactive),95.2% (inactive) and 81% (inactive),94.5% (inactive) and 102% (inactive),92.5% (inactive) and 81.2% (inactive),107% (inactive) and 90.9% (inactive),75.9% (inactive) and 34.5% (inactive),89.3% (inactive) and 98.5% (inactive),68.6% (inactive) and 73.3% (inactive),91.1% (inactive) and 89.1% (inactive),98.9% (inactive) and 80.7% (inactive),98.6% (inactive) and 66% (inactive),87.9% (inactive) and 99.8% (inactive),91.4% (inactive) and 89.9% (inactive),90.8% (inactive) and 65.4% (inactive),,89.9% (inactive) and 54.9% (inactive)
O=[N+]([O-])c1ccccc1N(S(=O)(=O)c1ccccc1)S(=O)(=O)c1ccccc1,106% (inactive) and 95.9% (inactive),113% (inactive) and 91.2% (inactive),90% (inactive) and 95% (inactive),118% (inactive) and 119% (inactive),108% (inactive) and 114% (inactive),91.3% (inactive) and 80.2% (inactive),109% (inactive),129% (inactive) and 117% (inactive),118% (inactive) and 99.7% (inactive),93% (inactive) and 113% (inactive),120% (inactive) and 109% (inactive),112% (inactive) and 96.5% (inactive),119% (inactive) and 108% (inactive),96.3% (inactive) and 95.2% (inactive),108% (inactive) and 77.6% (inactive),117% (inactive) and 104% (inactive),85.7% (inactive) and 92.4% (inactive),128% (inactive) and 98.6% (inactive),,94.7% (inactive) and 87.3% (inactive)
